Columns and labels:
Test in all cases: log2 ratio of Biotin-Ahx-Ub-VS probe labelling (fragment/DMSO); higher = less target engagement (more negative = stronger competition), active = hit call of the paper (q ≤ 0.05, log2 ratio ≤ -1)
Conditions in all cases: compound concentration: 200 uM; treatment time: 3 h
USP34 = USP34 (UniProt Q70CQ2)
Method in brief: (§1)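 Triplicate samples of HEK293T lysate, 495 µg each, received fragment at 200 µM or vehicle for 3 h, followed by Biotin-Ahx-Ub-VS (0.5 µM final) for 1 h. After NeutrAvidin enrichment of labelled DUBs and LysC/trypsin digestion, peptides were run by diaPASEF LC-MS/MS. The values are average log2 fragment/vehicle ratios from global-median-normalised Spectronaut label-free quantities, tested by unpaired t-test on proteins having ≥2 unique peptides.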

USP36 = molecular target: T1, USP36 (UniProt Q9P275)
T1 sequence (whole entry): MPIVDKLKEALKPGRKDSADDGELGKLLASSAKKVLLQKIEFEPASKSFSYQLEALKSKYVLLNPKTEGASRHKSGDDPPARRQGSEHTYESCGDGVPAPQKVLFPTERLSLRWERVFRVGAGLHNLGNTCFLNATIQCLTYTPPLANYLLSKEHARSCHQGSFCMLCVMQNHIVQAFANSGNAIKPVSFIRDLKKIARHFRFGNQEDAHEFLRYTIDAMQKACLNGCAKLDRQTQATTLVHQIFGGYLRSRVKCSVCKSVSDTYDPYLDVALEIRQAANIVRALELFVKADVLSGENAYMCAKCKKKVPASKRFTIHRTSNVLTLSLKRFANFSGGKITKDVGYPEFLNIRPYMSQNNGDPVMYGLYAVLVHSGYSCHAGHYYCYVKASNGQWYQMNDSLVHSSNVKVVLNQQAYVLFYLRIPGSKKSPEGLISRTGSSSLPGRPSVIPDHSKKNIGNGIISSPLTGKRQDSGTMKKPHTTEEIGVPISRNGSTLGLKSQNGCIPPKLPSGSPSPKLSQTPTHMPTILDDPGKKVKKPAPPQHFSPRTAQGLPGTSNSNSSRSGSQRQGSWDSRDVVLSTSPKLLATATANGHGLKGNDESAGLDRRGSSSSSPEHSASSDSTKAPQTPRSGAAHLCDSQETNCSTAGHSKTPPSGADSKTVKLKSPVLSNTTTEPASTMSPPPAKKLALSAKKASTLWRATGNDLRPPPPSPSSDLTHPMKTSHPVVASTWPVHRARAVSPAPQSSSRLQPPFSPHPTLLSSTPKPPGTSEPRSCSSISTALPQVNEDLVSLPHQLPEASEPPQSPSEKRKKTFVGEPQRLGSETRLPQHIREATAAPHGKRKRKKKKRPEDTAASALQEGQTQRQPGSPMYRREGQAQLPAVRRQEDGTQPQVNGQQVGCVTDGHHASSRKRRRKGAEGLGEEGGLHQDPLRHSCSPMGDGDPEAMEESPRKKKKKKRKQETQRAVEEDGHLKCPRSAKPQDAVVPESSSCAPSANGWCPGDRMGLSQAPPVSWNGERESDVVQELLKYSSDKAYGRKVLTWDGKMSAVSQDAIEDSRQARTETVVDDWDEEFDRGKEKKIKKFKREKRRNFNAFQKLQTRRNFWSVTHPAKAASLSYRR
Method in brief: as §1

USP38 = molecular target: T2, USP38 (UniProt Q8NB14)
T2 sequence (whole entry): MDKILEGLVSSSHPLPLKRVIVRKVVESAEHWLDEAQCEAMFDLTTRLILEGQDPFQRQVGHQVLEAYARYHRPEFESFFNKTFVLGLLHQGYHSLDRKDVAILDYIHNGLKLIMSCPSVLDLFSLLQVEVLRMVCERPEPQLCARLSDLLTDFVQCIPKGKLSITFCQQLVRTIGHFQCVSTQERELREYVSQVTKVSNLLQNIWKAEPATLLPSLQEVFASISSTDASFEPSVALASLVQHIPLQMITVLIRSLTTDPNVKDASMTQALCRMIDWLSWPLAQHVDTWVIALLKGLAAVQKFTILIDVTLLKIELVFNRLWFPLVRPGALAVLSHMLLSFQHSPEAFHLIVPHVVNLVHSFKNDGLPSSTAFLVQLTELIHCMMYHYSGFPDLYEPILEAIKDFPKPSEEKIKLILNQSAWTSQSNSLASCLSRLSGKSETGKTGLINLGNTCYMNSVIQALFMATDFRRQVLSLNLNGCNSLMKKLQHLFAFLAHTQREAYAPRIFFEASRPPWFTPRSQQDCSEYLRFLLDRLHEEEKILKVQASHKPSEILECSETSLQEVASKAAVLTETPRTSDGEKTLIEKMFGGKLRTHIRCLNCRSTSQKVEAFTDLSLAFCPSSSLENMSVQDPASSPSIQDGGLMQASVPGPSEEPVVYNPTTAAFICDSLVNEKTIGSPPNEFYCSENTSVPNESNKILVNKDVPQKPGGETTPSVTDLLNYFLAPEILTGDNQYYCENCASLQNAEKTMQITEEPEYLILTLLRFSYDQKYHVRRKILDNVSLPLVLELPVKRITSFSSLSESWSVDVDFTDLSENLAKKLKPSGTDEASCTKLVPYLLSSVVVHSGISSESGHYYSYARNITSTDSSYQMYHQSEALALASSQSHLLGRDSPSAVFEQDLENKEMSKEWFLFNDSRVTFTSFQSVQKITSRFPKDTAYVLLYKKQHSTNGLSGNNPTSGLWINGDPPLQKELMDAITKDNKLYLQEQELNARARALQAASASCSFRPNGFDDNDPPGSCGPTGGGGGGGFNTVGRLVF
Method in brief: as §1

USP39 = molecular target: T3, USP39 (UniProt Q53GS9)
T3 sequence (whole entry): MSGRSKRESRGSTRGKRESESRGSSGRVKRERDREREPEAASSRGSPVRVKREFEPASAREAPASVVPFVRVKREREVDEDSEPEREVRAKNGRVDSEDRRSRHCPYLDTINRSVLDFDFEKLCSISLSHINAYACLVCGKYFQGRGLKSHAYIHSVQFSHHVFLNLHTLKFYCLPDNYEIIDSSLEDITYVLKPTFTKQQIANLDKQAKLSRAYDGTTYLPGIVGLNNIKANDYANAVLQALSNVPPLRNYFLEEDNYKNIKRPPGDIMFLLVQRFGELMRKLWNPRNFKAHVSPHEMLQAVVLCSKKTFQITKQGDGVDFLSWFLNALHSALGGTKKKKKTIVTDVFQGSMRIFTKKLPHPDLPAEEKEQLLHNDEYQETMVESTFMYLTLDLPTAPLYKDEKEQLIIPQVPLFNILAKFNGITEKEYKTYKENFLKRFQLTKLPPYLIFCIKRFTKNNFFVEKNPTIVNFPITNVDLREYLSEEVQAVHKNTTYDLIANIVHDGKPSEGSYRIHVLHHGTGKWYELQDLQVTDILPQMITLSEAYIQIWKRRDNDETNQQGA
Method in brief: as §1

USP4 = molecular target: T4, USP4 (UniProt Q13107)
T4 sequence (whole entry): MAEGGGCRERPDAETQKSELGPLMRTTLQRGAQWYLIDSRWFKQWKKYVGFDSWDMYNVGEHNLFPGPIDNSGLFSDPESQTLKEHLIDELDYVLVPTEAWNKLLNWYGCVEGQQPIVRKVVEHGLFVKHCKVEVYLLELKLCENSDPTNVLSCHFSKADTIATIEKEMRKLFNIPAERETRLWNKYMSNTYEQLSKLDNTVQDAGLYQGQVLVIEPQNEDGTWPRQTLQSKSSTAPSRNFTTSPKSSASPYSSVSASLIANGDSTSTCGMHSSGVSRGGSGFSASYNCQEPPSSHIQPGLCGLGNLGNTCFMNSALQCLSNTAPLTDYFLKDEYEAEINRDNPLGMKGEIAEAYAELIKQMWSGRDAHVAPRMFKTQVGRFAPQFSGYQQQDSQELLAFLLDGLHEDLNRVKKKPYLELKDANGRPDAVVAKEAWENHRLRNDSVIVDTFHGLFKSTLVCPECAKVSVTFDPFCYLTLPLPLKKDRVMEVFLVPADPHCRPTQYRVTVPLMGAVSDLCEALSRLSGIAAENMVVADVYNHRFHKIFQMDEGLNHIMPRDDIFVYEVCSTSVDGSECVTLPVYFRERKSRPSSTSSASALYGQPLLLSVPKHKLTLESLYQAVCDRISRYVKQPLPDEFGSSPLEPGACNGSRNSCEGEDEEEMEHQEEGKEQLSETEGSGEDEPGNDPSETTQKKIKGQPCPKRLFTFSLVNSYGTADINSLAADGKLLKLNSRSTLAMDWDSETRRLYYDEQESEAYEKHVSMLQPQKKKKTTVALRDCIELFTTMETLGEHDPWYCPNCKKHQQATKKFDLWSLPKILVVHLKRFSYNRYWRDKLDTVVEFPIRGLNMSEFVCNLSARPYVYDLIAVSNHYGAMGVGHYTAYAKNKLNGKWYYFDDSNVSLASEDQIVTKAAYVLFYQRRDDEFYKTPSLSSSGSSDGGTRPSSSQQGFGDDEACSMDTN
Method in brief: as §1

Measured: log2 ratio of Biotin-Ahx-Ub-VS probe labelling

Sequence of USP34 (Q70CQ2 whole entry, the tested form may be a part): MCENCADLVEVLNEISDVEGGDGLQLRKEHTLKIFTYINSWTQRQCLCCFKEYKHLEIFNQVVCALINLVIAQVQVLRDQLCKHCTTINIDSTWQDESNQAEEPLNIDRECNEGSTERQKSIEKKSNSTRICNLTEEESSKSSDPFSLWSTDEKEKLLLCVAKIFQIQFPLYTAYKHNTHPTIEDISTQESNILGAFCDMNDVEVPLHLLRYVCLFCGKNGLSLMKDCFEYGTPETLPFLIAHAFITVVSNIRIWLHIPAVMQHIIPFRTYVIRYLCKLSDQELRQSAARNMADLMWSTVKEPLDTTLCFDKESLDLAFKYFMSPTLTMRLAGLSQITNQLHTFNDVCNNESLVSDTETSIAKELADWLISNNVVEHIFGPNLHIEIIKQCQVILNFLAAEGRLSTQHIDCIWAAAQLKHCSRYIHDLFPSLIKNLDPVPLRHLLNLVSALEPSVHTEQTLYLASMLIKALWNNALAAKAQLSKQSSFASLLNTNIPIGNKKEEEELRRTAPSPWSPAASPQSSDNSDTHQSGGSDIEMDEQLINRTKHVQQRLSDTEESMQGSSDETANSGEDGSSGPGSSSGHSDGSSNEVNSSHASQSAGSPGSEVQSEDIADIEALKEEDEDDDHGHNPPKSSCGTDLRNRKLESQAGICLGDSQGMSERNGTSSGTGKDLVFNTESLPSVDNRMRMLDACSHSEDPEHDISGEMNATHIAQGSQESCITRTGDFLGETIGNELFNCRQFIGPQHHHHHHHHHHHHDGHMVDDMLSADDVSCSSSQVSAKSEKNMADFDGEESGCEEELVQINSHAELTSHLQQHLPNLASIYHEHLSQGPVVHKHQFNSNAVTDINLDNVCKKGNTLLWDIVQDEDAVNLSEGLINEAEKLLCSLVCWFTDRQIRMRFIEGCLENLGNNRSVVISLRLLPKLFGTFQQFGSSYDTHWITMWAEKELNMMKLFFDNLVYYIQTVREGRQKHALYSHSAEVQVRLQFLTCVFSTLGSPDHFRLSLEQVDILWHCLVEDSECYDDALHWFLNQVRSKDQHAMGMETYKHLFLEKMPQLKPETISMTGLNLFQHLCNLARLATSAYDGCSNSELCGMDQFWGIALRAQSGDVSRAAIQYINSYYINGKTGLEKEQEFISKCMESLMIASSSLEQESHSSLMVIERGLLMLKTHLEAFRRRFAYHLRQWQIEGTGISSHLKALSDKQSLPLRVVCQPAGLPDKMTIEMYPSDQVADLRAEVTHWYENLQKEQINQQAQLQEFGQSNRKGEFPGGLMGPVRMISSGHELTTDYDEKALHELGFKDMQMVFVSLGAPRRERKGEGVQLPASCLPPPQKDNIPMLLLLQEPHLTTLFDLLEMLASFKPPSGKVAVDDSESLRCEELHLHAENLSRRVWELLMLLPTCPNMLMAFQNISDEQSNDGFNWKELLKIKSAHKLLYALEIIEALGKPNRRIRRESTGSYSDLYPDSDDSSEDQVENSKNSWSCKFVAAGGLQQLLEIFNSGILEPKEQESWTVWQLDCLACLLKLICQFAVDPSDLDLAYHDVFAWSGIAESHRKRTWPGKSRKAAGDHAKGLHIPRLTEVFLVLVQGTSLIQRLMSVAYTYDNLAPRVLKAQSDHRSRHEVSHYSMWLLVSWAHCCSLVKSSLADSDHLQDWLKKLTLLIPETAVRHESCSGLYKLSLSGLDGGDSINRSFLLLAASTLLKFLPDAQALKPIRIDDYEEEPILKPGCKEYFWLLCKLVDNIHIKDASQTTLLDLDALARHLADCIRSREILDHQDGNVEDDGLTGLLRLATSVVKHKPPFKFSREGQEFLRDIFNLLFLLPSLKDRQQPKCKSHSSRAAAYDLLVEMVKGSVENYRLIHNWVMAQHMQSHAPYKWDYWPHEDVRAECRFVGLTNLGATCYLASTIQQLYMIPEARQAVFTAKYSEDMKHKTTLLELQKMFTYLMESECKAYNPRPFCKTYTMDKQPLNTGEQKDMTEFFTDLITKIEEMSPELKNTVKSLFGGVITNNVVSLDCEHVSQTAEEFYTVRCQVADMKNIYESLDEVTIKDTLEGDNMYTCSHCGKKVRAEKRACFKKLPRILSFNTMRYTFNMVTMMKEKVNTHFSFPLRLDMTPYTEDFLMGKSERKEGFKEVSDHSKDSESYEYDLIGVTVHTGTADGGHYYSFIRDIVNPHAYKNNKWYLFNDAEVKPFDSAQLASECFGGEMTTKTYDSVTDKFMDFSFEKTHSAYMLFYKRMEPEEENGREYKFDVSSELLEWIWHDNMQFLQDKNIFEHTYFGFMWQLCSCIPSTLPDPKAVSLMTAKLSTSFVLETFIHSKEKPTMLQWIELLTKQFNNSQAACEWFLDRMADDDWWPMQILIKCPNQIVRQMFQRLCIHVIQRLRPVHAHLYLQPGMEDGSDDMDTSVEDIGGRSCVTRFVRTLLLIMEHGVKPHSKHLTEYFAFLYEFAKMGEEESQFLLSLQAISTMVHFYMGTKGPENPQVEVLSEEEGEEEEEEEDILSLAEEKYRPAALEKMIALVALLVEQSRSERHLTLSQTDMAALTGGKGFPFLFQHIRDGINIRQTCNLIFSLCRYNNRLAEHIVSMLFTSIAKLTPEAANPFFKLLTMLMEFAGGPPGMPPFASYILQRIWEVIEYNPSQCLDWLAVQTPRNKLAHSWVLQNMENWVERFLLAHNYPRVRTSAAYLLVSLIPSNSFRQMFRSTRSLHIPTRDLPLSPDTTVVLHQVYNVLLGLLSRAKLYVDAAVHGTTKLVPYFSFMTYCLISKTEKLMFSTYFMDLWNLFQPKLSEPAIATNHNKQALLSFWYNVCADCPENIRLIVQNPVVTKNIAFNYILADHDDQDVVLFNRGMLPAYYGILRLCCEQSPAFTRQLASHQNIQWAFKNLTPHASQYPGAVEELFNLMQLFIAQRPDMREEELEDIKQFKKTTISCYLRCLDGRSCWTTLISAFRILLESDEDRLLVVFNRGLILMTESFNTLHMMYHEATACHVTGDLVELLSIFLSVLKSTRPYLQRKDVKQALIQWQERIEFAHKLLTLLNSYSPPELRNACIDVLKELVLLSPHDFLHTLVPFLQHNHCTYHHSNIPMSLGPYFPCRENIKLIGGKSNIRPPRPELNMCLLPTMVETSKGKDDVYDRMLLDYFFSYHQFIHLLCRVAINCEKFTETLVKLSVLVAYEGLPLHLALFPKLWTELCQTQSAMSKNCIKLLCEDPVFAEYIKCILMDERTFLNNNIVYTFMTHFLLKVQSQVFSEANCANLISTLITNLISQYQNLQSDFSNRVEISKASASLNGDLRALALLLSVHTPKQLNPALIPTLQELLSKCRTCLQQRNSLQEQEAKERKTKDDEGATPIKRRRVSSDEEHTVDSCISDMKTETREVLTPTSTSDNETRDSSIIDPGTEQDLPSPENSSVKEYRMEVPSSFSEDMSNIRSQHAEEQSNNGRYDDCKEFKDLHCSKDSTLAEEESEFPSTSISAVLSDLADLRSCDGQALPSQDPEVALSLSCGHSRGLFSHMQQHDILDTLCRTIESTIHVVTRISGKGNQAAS

O=C(CCl)N1CCC(c2ccn[nH]2)C1 (stereo not given)
inactive: USP34 0.0363 | USP36 -0.353 | USP38 -0.148 | USP39 0.00596 | USP4 -0.113

From the supplement of paper PMC11732987, “Enantioselective OTUD7B fragment discovery through chemoproteomics screening and high-throughput optimisation” (Communications Chemistry, 2025)
